Screening data deposited in PubChem BioAssay by National Center for Advancing Translational Sciences (NCATS).
This is a sample that favours compounds with a hit; in the whole collection about 6.3% have one here.
HepG2 tox: kills HepG2 cells in TGF-b inhibitor counter-screen; Potency, µM (top dose mostly 46.1 µM), inactives show at the top dose activity change, negative = cytotoxicity, hits mostly cytotoxic; AID 588856; 410,000 compounds, 0.76% hits; HepG2 CAGA-GFP viability, ATP luminescence, 18 h
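CellTiter-Glo luminescence gave cytotoxicity after 18 hours at 37 degrees C. The cells were HepG2 CAGA-GFP in 1% FBS DMEM, stimulated with 500 pg/mL TGF-beta after compound addition. %Activity was normalised to no-cell wells (complete cell-killing) and DMSO (no toxicity), and curves were fitted and classified.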
Gal4-VP16 FLuc: inhibits Gal4-VP16 luciferase reporter, ROR gamma counter-screen; Drosophila S2 Gal4-VP16 UAS-luciferase, luminescence, 20 h; Potency, µM (titrated, usually from 53.6 µM), inactives show at the top dose activity, negative = inhibition, usual class: inhibitors; 310,000 compounds, 3.5% hits; AID 2546;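 also: Gal4-VP16 expression switched on by copper sulfate through the metallothionein promoter; % is scaled to controls: 0 for no effect and ±100 for the full control effect; nearly all actives have a fitted effect of over 50% in size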
ATXN viability: reduces viability in counter-screen for ATXN expression inhibitors. S2 cells (HEK-293 line with an ATXN2-luciferase reporter) viability, CellTiter-Fluor protease fluorescence, 24 h. Potency, µM (titrated, usually from 56.7 µM), hits mostly cytotoxic. 400,000 compounds, 0.49% hits; also: nearly all actives have a fitted effect of over 40% in size
TGFb SMAD3 inh: inhibitors of TGF-b signaling; HepG2 CAGA-GFP TGF-b/SMAD3 reporter, GFP fluorescence, 18 h; TGF-beta stimulated, 500 pg/mL final; Potency, µM (top dose mostly 46.1 µM), inactives show top-dose activity, negative = inhibition, usual class: inhibitors; 410,000 compounds, 1.2% hits; AID 588855; also: % is scaled to controls: 0 for no effect and ±100 for the full control effect; nearly all actives have a fitted effect of over 65% in size
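Using HEPG2 CAGA-GFP reporter cells at 1000 cells/well, we pinned test compounds, stimulated with recombinant TGF-beta (500 pg/mL final) and measured total well GFP after 18 h.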
ATXN2 expr inh: inhibitors of ATXN2 expression; HEK-293 ATXN2-luciferase reporter, luminescence, 24 h; Potency, µM (highest dose often 57 µM), for the others: top-dose activity change, negative = inhibition, hits mostly inhibitors; 360,000 compounds, 0.72% hits; also: % is scaled to controls: 0 for no effect and ±100 for the full control effect; nearly all actives have a fitted effect of over 55% in size
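qHTS (up to 57 uM final) was run with 24 h compound exposure of reporter cells at 37 °C. Each well was multiplexed: SteadyGlo luminescence measured ATXN2-luciferase expression after a fluorogenic Gly-Phe-AFC viability readout (25 uM final).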
RORgamma inh: inhibitors of mouse ROR gamma transcriptional activity | 310,000 compounds, 5.4% hits | Drosophila S2 Gal4-RORgamma UAS-luciferase reporter, 20 h | Potency, µM (titrated, usually from 53.6 µM), inactives show at the highest dose activity change, negative = inhibition, hits mostly inhibitors | P51450; also: % is scaled to controls: 0 for no effect and ±100 for the full control effect; nearly all actives have a fitted effect of over 60% in size
Target sequence (P51450 whole entry, looked up, the tested form may be a part): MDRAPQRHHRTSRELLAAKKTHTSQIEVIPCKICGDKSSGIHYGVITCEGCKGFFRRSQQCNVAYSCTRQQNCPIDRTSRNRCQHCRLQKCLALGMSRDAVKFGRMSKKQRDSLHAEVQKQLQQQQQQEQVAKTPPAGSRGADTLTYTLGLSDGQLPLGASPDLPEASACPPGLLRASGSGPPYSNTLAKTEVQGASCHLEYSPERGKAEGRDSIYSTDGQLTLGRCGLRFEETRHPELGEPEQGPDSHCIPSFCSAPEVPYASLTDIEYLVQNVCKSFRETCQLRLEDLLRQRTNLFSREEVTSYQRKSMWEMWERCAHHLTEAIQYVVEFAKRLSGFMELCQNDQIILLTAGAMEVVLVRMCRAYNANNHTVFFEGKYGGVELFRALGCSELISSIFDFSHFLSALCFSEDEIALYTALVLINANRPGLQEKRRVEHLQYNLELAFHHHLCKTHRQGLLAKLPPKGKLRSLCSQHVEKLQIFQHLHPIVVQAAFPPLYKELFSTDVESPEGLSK
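Stable Schneider cell line, Gal4 DNA-binding domain fused to ROR gamma, UAS-luciferase. Cmpd 1 hr RT → CuSO4 700 uM final → 20 hr RT → luciferase reagent 10 min → luminescence.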
* marks the source's active call; other numbers are inactive results; i = inactive; ? = inconclusive; . = not tested or not shown. Calls follow the shape of the dose curve; as a rule, active = well fitted curve in the direction sought with a large enough effect; inconclusive = small, poorly fitted or top-dose-only effect, or another doubt; inactive = no such curve, though single readings can be large; an effect the other way counts as inactive or inconclusive. Potency is read from the fitted curve at half-maximal effect.

SMILES	HepG2 tox	Gal4-VP16 FLuc	ATXN viability	TGFb SMAD3 inh	ATXN2 expr inh	RORgamma inh
COc1ccc(-c2cc(C(=O)OCC(=O)c3c(N)n(C)c(=O)n(C)c3=O)c3ccccc3n2)cc1	-2%	-5%	i	10%	8%	16%
Cc1ccc(-c2nc3c(c(SCC(=O)Nc4ccccc4Cl)n2)Cc2c(CO)cnc(C)c2O3)cc1	-2%	.	i	12%	12%	.
Brc1cc2c(cc1/C=N/Nc1nc(N3CCCCC3)nc(N3CCCCC3)n1)OCO2	.	-6%	.	.	.	1.8µM*
CCC(NC(=O)NNC(N)=S)(C(F)(F)F)C(F)(F)F	-18%	-15%	i	-1%	-7%	11µM*
O=C(COC(=O)c1ccccc1OC(F)F)Nc1ccc2[nH]c(=O)[nH]c2c1	-10%	.	i	12%	-7%	.
Cc1ccc(-c2nc3cc(C)ccc3o2)cc1	-20%	14µM*	i	-5%	27%	11µM*
CCOC(=O)C(=CNc1ccc2c(c1)nnn2-c1ccc(Cl)cc1)C(=O)OCC	16%	-5%	?	8%	24µM*	34%
CCCCOCCCNC(=O)C[C@@H]1C[C@@]2(C(=O)OCC)CCCC=C2N(Cc2cccc3ccccc23)C1=O	.	.	35µM*	.	?	.
CC1(C)OC[C@@H]2O[C@@]3(C(=O)O)OC(C)(C)O[C@H]3[C@@H]2O1	.	.	i	.	-1%	.
OC(COC(c1ccc(Cl)cc1)c1ccc(Cl)cc1)CN1CCc2ccccc2C1 (stereo not drawn)	11µM*	?	.	?	28µM*	?
Cc1c(C#N)c(NC(=O)CCl)n(Cc2ccc(F)cc2)c1C	11µM*	?	21µM*	18µM*	?	-43%
CN(CC(=O)Nc1ccccc1Br)C(=O)CNC(=O)c1ccc(Oc2ccccc2)cc1	-10%	?	i	-13%	-13%	?
Cc1cc2nc(-c3ccc(Cl)cc3)c(CC3CCCCC3)n2c(C)c1Br	.	.	?	.	36%	.
O=C(Nc1cccc(-n2cnnn2)c1)c1ccccc1Br	0%	-4%	i	7%	-3%	12%
CC(=O)NC(c1cc(Cl)c2cccnc2c1O)C(C)C (stereo not drawn)	-27%	.	5µM*	6.3µM*	5.6µM*	.
Cc1ccc(-c2ccnc(-n3ncc(C(=O)N(C)CC4CCCN(C)C4)c3C)n2)o1 (stereo not drawn)	.	.	i	.	.	.
CC1(C)ON(C2CCCCC2)[C@H]2c3nc4ccccc4n3C[C@H]21	1%	-1%	i	0%	11%	14µM*
COc1ccc(C(=O)N2CCC3(CC2)CCN(c2cccc(-c4ccccc4)c2)CC3)cc1	.	-10%	.	.	.	3%
C/C(=N/Nc1nc(C)cc(-c2ccccc2)n1)c1ccco1	-40%	18µM*	i	?	15%	5µM*
Cn1ccc2c(N3c4ccccc4CCc4ccccc43)cc3c(c21)C1CCC3C1 (stereo not drawn)	-7%	.	?	?	0%	.
O=c1c2cc(F)ccc2sn1-c1ccccc1	-94%	.	13µM*	11µM*	?	.
COc1cccc(NC(=O)c2cc3cccc(OC)c3o/c2=N\O)c1	.	-28%	.	.	.	-37%
C=CCC[C@H](Cc1ccc(F)cc1)C(=O)OC[C@H](Cc1c[nH]c2ccccc12)NC(=O)[C@H](CC=C)CC(=O)N(CCO)Cc1ccccc1	-27%	.	32µM*	?	?	.
OCc1ccc(-c2ccc(-c3ccc(CO)s3)o2)s1	.	1.6µM*	.	.	?	0.63µM*
CCOc1ccc(CCNC(=O)c2ccc(-c3nc(CSc4ccccc4)c(C)o3)cc2)cc1	-6%	.	i	1%	-4%	.
